Assay [1] concerns Plasmodium falciparum Sir2 (PF13_0152, Sir2A). Nature of the assay: pfSir2 binders on small-molecule microarrays, primary screen, biochemical, small-molecule microarray, 635 nm fluorescence (AID 1098).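 Further: score merges spot fluorescence intensity with its signal-to-noise ratio.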 The conditions noted are these: small-molecule microarray binding, fluorescence 635 nm; higher = more signal.
Assay [2] in a line: small-molecule microarray binders of probe aDKK1, primary screen, biochemical, biotinylated probe, 635/667 nm fluorescence (AID 1099).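 Further: score merges 667nm spot fluorescence with signal to noise across triplicate slides.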 The conditions noted are these: higher = more signal.
Assay [3] in a line: small-molecule microarray binders of probe aCHRDL2, primary screen, biochemical, biotinylated probe, 635/667 nm fluorescence (AID 1100). As to conditions: higher = more signal.
A short description of assay [4]: splicing luciferase reporter signal modulators, primary screen, spliceosome inhibition project, cell-based, HEK293, splice +/- reporter (AID 1101).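 Further: HEK293 cells carrying a splicing-competent luciferase reporter gene; test concentration not given here.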 As to conditions: luminescence, 24 h, higher = more signal, called active from +8 up or from −8 down.
In assay [5] the target is Fibroblast growth factor 10 (Homo sapiens) (UniProt O15520). Kind of assay: FGF10 binders on small-molecule microarrays, primary screen, biochemical, small-molecule microarray, 635 nm fluorescence (AID 1102). As to conditions: FGF10 binding, fluorescence 635 nm, higher = more signal.
Chain of Fibroblast growth factor 10 (Homo sapiens) (O15520 whole entry, looked up): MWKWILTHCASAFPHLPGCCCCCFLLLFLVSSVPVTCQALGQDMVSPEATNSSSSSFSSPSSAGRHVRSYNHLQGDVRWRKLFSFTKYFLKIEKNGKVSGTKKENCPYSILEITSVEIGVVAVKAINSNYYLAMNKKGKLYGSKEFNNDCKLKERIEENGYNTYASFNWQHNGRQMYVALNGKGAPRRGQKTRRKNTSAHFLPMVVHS
Assay [6] has as its system glycogen synthase kinase-3 (GSK3A per assay name; protocol says GSK3B). Nature of the assay: GSK3 binders on small-molecule microarrays, primary screen, biochemical, small-molecule microarray, 635 nm fluorescence, GSK3A (AID 1103). Further: the record names both GSK3A and GSK3B. The conditions noted are these: small-molecule microarray binding, fluorescence 635 nm; higher = more signal.
Assay [7] deals with Epidermal growth factor receptor (Homo sapiens) (UniProt P00533). Kind of assay: EGFR binders on small-molecule microarrays, primary screen, biochemical, small-molecule microarray, 635 nm fluorescence (AID 1104).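 Further: score merges 667 nm emission intensity with spot signal to noise over triplicate slides.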 As to conditions: EGFR binding, higher = more signal.
Chain of Epidermal growth factor receptor (Homo sapiens) (P00533 whole entry, looked up): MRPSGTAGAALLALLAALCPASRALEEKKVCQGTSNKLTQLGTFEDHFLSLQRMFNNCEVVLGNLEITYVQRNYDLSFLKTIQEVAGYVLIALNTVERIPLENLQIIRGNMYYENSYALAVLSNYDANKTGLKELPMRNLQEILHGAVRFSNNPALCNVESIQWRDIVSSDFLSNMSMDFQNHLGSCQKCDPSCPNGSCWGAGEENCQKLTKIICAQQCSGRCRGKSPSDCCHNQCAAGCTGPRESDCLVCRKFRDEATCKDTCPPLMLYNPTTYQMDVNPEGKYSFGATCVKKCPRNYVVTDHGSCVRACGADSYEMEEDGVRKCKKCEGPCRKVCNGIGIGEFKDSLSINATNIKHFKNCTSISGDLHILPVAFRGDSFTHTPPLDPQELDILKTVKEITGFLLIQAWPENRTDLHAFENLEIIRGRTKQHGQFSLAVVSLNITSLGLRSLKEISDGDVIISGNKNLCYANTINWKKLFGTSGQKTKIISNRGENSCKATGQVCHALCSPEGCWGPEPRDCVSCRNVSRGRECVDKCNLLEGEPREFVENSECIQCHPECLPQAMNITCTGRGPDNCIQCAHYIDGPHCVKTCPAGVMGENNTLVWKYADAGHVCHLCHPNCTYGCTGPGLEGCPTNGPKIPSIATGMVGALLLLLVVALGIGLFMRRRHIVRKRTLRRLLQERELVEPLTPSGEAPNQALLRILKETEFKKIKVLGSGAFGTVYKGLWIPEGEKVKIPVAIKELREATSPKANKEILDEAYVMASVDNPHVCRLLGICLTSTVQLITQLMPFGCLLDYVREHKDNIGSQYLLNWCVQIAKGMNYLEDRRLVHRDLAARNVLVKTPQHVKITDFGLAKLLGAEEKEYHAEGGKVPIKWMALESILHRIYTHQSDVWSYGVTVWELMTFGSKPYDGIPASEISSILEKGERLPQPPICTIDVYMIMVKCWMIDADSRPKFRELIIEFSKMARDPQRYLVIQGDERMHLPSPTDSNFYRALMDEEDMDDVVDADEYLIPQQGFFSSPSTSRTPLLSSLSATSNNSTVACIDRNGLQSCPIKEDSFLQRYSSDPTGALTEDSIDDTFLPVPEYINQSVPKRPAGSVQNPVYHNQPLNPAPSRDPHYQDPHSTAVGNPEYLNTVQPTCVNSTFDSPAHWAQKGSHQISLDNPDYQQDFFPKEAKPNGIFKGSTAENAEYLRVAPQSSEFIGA
In assay [8] the target is Follistatin-related protein 3 (Homo sapiens) (UniProt O95633). Nature of the assay: FSTL3 binders on small-molecule microarrays, primary screen, biochemical, small-molecule microarray, 635 nm fluorescence (AID 1105).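 Further: score merges emission near 667 nm and signal to noise per printed spot across three slides.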 The conditions noted are these: FSTL3 binding, higher = more signal.
Chain of Follistatin-related protein 3 (Homo sapiens) (O95633 whole entry, looked up): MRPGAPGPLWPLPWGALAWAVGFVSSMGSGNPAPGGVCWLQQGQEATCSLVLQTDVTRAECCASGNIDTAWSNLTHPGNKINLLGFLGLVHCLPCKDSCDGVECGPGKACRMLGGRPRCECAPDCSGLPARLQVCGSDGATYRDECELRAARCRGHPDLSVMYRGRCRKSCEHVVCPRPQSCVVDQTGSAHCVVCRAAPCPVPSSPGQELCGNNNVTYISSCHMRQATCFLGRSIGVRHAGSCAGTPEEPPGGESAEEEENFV
Assay [9] deals with Dickkopf-related protein 1 (Homo sapiens) (UniProt O94907). Nature of the assay: DKK1 binders on small-molecule microarrays, primary screen, biochemical, small-molecule microarray, 635 nm fluorescence scan (AID 1106).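 Further: score merges emission near 667 nm with signal to noise over three replicate slides.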 As to conditions: DKK1 binding, higher = more signal.
Chain of Dickkopf-related protein 1 (Homo sapiens) (O94907 whole entry, looked up): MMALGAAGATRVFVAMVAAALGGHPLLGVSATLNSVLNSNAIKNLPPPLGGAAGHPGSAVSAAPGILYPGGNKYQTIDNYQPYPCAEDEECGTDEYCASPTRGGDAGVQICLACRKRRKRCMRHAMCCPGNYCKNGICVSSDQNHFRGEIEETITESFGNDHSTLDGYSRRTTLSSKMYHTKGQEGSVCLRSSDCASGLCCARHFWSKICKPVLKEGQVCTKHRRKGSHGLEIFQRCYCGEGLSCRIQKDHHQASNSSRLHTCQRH
In assay [10] the test system is Inhibin beta A chain (activin A). Kind of assay: INHBA (activin A) binders on microarrays, primary screen, biochemical, small-molecule microarray, 635 nm fluorescence scan (AID 1107).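 Further: mouse activin A protein probed at 4.33 µg/mL on printed slides; score merges bound-protein fluorescence near 667 nm with spot signal-to-noise.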 As to conditions: small-molecule microarray binding, higher = more signal.
Assay [11] relates to Human papillomavirus type 1a protein E7 (residues 44-93). Kind of assay: HPV1a E7 fragment binders on microarrays, primary screen, biochemical, small-molecule microarray, residues 44-93, 635 nm fluorescence (AID 1108).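 Further: E7 fragment applied at 1 µg/mL in TBST for 1 h at 4 C; score combines spot fluorescence with its signal to noise ratio.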 The conditions noted are these: small-molecule microarray binding, fluorescence 635 nm; higher = more signal.
Assay [12] is described as follows: modulators of HCV replicon luciferase signal, primary screen, HCV replication inhibitor project, Huh7 cells, luciferase reporter (AID 1109).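 Further: huh7 hepatoma cells harbouring a luciferase neomycin HCV replicon reporter; luciferase luminescence as measure of HCV replicon replication; test concentration not given here.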 As to conditions: 48 h, higher = more signal.
For assay [13], the target named is Left-right determination factor 2 (Homo sapiens) (UniProt O00292). Kind of assay: LEFTY2 binders on small-molecule microarrays, primary screen, biochemical, small-molecule microarray, 635 nm fluorescence scan (AID 1110). As to conditions: LEFTY2 binding, higher = more signal.
Chain of Left-right determination factor 2 (Homo sapiens) (O00292 whole entry, looked up): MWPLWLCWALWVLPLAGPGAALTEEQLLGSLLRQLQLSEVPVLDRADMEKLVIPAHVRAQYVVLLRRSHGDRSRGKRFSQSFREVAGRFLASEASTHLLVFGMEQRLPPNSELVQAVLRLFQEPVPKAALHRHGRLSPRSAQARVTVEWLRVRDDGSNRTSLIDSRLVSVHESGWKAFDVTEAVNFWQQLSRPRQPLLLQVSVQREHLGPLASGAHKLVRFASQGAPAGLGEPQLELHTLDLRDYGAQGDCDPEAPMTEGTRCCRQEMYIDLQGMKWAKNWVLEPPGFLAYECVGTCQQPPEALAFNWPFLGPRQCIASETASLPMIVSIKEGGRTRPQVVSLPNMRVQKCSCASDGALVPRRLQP
Assay [14] has as its target Calmodulin-1 (Homo sapiens) (UniProt P0DP23). Kind of assay: CALM1 binders on microarrays, EGTA buffer, profiling panel, biochemical, small-molecule microarray, Cy5-labelled CALM1 (AID 1111).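 Further: labelled calmodulin applied in Tris saline Tween buffer holding calcium plus EGTA and DTT.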 The conditions noted are these: Cy5-CALM1 binding fluorescence, higher = more signal.
For assay [15] the target is unchanged. Kind of assay: calcium-bound CALM1 binders on microarrays, profiling panel, artefact control for SMM control-protein annotation, biochemical, small-molecule microarray, Cy5-labelled CALM1, plus calcium (AID 1112).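 Further: score merges spot fluorescence with signal to noise from triplicate slides.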 As to conditions: Cy5-CALM1 binding fluorescence, higher = more signal.
Assay [16] in a line: small-molecule microarray binders of probe aWnt5a, primary screen, biochemical, biotinylated probe, 635/667 nm fluorescence (AID 1113).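 Further: score merges 667 nm fluorescence intensity with signal-to-noise per printed feature.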 As to conditions: higher = more signal.
Assay [17] can be described thus: small-molecule microarray binders of probe aShh, primary screen, biochemical, biotinylated probe, 635/667 nm fluorescence (AID 1114).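 Further: probe is biotin-labelled aShh protein from a stem cell growth factor screen; measures binding of labelled protein to compounds printed on the slide; score merges feature fluorescence at 667 nm with signal-to-noise.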 As to conditions: higher = more signal.
The nature of assay [18]: small-molecule microarray binders of probe aNog, primary screen, biochemical, biotinylated probe, 635/667 nm fluorescence (AID 1115).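 Further: probe is biotinylated aNog protein used at 0.15 µg/mL for 1 h at 4 C; z-score combines 667 nm fluorescence of each spot with its signal to noise.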 The conditions noted are these: higher = more signal.
Assay [19] addresses Torsin-1A-interacting protein 1 (Homo sapiens) (UniProt Q5JTV8). Kind of assay: LAP1 binders from COS7 cell lysate, primary screen, small-molecule microarray, 635/667 nm fluorescence (AID 1116). The conditions noted are these: COS7-hLAP1 lysate binding, 635 nm fluorescence, higher = more signal.
Assay [20] addresses Alpha-bungarotoxin (Bungarus multicinctus) (UniProt P60615). Nature of the assay: alpha-bungarotoxin binders on microarray, profiling panel, artefact control for SMM control protein annotation, biochemical, small-molecule microarray, Alexa647 label, 635/667 nm fluorescence (AID 1117). As to conditions: alpha-BTX-A647 binding fluorescence, higher = more signal.

Active and inactive are the calls of the source.

Chain of Torsin-1A-interacting protein 1 (Homo sapiens) (Q5JTV8 whole entry, looked up): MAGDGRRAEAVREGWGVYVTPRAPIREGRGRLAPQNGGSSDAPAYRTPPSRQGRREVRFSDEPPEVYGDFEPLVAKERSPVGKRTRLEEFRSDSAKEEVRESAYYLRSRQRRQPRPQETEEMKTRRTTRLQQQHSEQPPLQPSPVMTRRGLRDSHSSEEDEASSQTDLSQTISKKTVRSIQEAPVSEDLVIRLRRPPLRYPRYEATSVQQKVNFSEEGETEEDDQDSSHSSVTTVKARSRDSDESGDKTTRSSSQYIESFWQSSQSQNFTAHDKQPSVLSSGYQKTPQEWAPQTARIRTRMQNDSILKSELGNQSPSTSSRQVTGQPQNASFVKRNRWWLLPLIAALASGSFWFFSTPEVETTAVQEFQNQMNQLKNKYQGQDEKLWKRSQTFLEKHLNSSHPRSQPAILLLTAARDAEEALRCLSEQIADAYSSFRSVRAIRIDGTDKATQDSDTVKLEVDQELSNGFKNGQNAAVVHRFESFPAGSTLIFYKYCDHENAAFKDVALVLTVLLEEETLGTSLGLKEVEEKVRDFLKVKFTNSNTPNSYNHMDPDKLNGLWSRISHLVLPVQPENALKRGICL
Chain of Alpha-bungarotoxin (Bungarus multicinctus) (P60615 whole entry, looked up): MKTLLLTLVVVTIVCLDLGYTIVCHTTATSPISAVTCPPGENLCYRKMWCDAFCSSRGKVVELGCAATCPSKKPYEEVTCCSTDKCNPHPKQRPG

`CC1CC/C=C\[C@H]2OC34C=CCN(Cc5ccccc5)C(=O)[C@H]3N(C(C)CO)C(=O)[C@@H]4C2C(=O)O1` (stereo not given in full): the composite z-score was -0.588 in assay [1]; -0.169 in [2]; -0.506 in assay [3]; 0.0204 in assay [5]; -0.444 in assay [6]; -0.492 in assay [7]. Also, the composite z-score was 0.196 in assay [8]; 0.33 in assay [9]; 0.951 in assay [10]; -1.75 in assay [11]; 0.267 in [13]; -0.756 in assay [14]. In addition, the composite z-score was -0.857 in assay [15]; -0.148 in assay [16]; 0.0952 in assay [17]; -0.193 in assay [18]; -0.457 in assay [19]; -0.463 in [20]. For the same compound, the results for the z-score in [4] and in assay [12] were 0.441 (inactive) and -0.514, respectively.

For the compound `CN(C)CCCCNC(=O)[C@@H]1C[C@@H]2C(=O)N[C@@H](CCCCN)C(=O)N2[C@@H]1c1ccc(O)cc1`, the composite z-score was 1.09 in [1]; -0.0238 in assay [2]; 0.309 in assay [3]; 0.41 in [5]; 1.07 in assay [6]; 0.606 in [7]. Besides, the composite z-score turned out to be 0.463 in assay [8]; 1.26 in assay [9]; 0.684 in assay [10]; 0.0215 in assay [11]; 0.886 in [13]; 1.53 in assay [14]. Besides, the composite z-score is -0.288 in assay [15]; 0.0725 in assay [16]; 0.213 in assay [17]; 0.654 in assay [18]; 0.677 in assay [19]; 1.36 in assay [20]. Moreover, the results for the z-score in [4] and in assay [12] were -0.162 (inactive) and -1.04, respectively.

Consider `O=C(O)[C@H]1C[C@H]2C(=O)N3CCC[C@H]3C(=O)N2[C@H]1c1ccc(O)cc1`, for which the composite z-score in assay [1] was 0.383; in [2], -0.0067; in assay [3], 0.915; in assay [5] it was -1.41; in assay [6] it was -0.474; in assay [7], -1.51. For the same compound, the composite z-score in assay [8] is -0.949; in assay [9], -1.13; in [10], -0.209; in assay [11], -0.124; in [13], -2.21; in assay [14], -0.342. For the same compound, the composite z-score in assay [15] is 0.123; in assay [16] it was -0.202; in assay [17], -0.348; in [18] it was -0.216; in assay [19] it was 0.319; in [20], -1.55. Besides, the z-score in assay [4] was 0.127 (inactive); in assay [12] it was 0.253.

Regarding `C=C(CCCC)/C(=C/C[C@H](OC(C)=O)c1ccc(OCCO)cc1)c1cnc2ccccc2c1`, the composite z-score in assay [1] is 0.641; in assay [2], -0.182; in assay [3], -0.0866; in assay [5] it was 0.672; in [6] it was 0.209; in assay [7], 0.384. Moreover, the composite z-score in [8] was 1.12; in assay [9], 0.446; in [10], 1.53; in [11], 1.43; in [13] it was 0.52; in assay [14], -0.185. In addition, the composite z-score in [15] is -0.378; in assay [16], -0.101; in assay [17], -0.0035; in assay [18], -0.483; in assay [19], 0.491; in [20] it was 1.85. Besides, the z-score in assay [4] is 0.299 (inactive); in assay [12] it was -2.43.

`O=C1C2C=CC(C(O)C=Cc3ccc([N+](=O)[O-])cc3)N(Nc3ccccc3F)C2C(=O)N1c1ccccc1` (stereo not given): the composite z-score in assay [1] worked out at 0.808; in [2], 0.468; in [3], 0.831; in [5], 1.13; in assay [6], 1.28; in assay [7], 0.464. Further, the composite z-score in [8] turned out to be 1.13; in assay [9] it was 0.0328; in assay [10], 1.08; in assay [11] it was 1.47; in assay [13] it was 0.458; in assay [14], 1.27. The composite z-score in assay [15] was 0.362; in assay [16], 0.0037; in [17], 0.166; in assay [18] it was 0.581; in [19] it was 1.18; in assay [20], 1.12. Moreover, the z-score in [4] is 0.755 (inactive); in assay [12], -0.969.

With `CC(C)N1CC=CC23O[C@@H]4C=CCOC(=O)[C@@H]4[C@H]2C(=O)N(CCCCCO)[C@@H]3C1=O` (stereo not given in full), the composite z-score in assay [1] was 0.818; in assay [2], -0.288; in [3] it was 0.248; in assay [5], -0.927; in assay [6], -0.69; in [7], -0.0616. Also, the composite z-score in assay [8] was -0.266; in assay [9], -0.758; in [10], 0.66; in [11] it was -0.608; in [13], -0.624; in assay [14], 0.0459. The composite z-score in [15] is 0.395; in [16], -0.18; in assay [17] it was 0.0723; in [18], -0.198; in assay [19], 1.33; in [20], -0.35. Also, the z-score is -1.54 (inactive) in assay [4] and -0.147 in assay [12].

For the origin of these results see PubChem BioAssay.
